Reference: article PMC7819943, “Rice protein-binding microarrays: a tool to detect cis-acting elements near promoter regions in rice”
Whole data set: some 68,000 sequences, median “fluorescence intensity (a.u.)” near 9,100, cut for the highest 2% near 16,000. For the sample, the highest values were picked, then their nearest neighbours and some sequences at random.

What follows are sequences tested against OsWRKY34 (Oryza sativa, UniProt Q0JBA9 1-250) (assay: protein-binding microarray (RPBM); PBS, 2% BSA, 51.3 ng/ul salmon testes DNA, 50 uM zinc acetate, 200 nM TF, 25 C, 1 h; high values mean tight binding). Settings: protein: recombinant; tags: N-terminal polyhistidine and DsRed monomer fusion (pET32a); label: CyDye5-dUTP incorporated in the synthesized complementary strand; 3' TTTTT single-stranded linker to array surface; dsDNA, one strand shown.
Chain of OsWRKY34 (Q0JBA9 entry or part of it): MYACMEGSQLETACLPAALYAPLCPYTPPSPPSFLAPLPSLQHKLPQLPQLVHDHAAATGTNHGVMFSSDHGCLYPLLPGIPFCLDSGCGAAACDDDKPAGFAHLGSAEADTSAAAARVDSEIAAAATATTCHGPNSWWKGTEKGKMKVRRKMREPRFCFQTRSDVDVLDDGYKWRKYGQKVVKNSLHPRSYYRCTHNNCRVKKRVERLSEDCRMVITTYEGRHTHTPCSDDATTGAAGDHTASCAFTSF
Summary of the method: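 Using Ni–NTA, transcription factors fused N-terminally to polyhistidine and DsRed were purified after expression in E. coli BL21-CodonPlus. These were incubated at 200 nM with a blocked, double-stranded custom Agilent array for 1 h at 25 °C in a buffer containing 50 µM zinc acetate, and the array was washed. The binding signal is per-feature fluorescence intensity (arbitrary units) on an Axon 4000B scanner.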

Row | Sequence | binding signal
1 | CTAATGGTTCTGATCGCCGTGCCTAACCCTAGCCCCATATCGGAGTCACCTAGTGCAG | 8400 fluorescence intensity (a.u.)
2 | CCGCCGCCGCCGCCGCCGACCTTGTCACTCCGGCCGCTGCCGGAGTCACCTAGTGCAG | 9390 fluorescence intensity (a.u.)
3 | CCCGAACCCACCACCTCCGCCCATTTCCGCCTCCTCTCGACGGAGTCACCTAGTGCAG | 9190 fluorescence intensity (a.u.)
4 | TTGCTCTCACATTTCGTGCACTACATCTTCTCGGTGGTCCCGGAGTCACCTAGTGCAG | 8380 fluorescence intensity (a.u.)
5 | TGGTGGTGGTGGTGGCTGTAGTGTGGAGGTGGTGGGGAGTCGGAGTCACCTAGTGCAG | 16700 fluorescence intensity (a.u.)
6 | GTGGCCGGCGGCGTTCGGGCGTGGGCGGGGAGGCCGGATCCGGAGTCACCTAGTGCAG | 13700 fluorescence intensity (a.u.)
7 | AAATATTTGACGCCGTTGACTTTCTTAAACATGTTTAACTCGGAGTCACCTAGTGCAG | 15700 fluorescence intensity (a.u.)
8 | CGTTGACTTTTTCTTACATGTTTGACCATTCGTCTTATTTCGGAGTCACCTAGTGCAG | 35300 fluorescence intensity (a.u.)
9 | CACCATTGGGATGGGTGCCTATTTCTTGGAGACCGTTGACCGGAGTCACCTAGTGCAG | 17300 fluorescence intensity (a.u.)
10 | GAGCGGGGCGGGGCTGCATTTGGCGTCGCGATGGACCTCACGGAGTCACCTAGTGCAG | 12600 fluorescence intensity (a.u.)
11 | GCTAGTTGTAATATACACATAATTGTTGCTTCATTTCAACCGGAGTCACCTAGTGCAG | 9790 fluorescence intensity (a.u.)
12 | CCTTCACCTGGTAATCATTTCGATGCATTCATTTCCCTATCGGAGTCACCTAGTGCAG | 8470 fluorescence intensity (a.u.)
13 | ACCGTGTCGAGCTATGTCTCCTCATCCTCGCTATGTTTCACGGAGTCACCTAGTGCAG | 14800 fluorescence intensity (a.u.)
14 | TCCATGCAGTCTTCTTCTTCTGCAGCCTATGCTGTTAGTCCGGAGTCACCTAGTGCAG | 11700 fluorescence intensity (a.u.)
15 | ATTTTGAGTTTTTACTTGTAACGTTTGACCACTTGTCTTACGGAGTCACCTAGTGCAG | 8620 fluorescence intensity (a.u.)
16 | GCAACCTCAGGATGCTCCACGAGCTTTCTCTTAGCTACAACGGAGTCACCTAGTGCAG | 17000 fluorescence intensity (a.u.)
17 | TGATCTGATCTGACAATTTGGGCGGGCTGTGTTTTATGAACGGAGTCACCTAGTGCAG | 12900 fluorescence intensity (a.u.)
18 | AATTCTTTTGTCGTATTATCCTATCTACTTCCACTTATAACGGAGTCACCTAGTGCAG | 8560 fluorescence intensity (a.u.)
19 | AAACTCTCACTCGCTCACTCACACCTCACACGCTGCTGCTCGGAGTCACCTAGTGCAG | 8070 fluorescence intensity (a.u.)
20 | TAAGACGTTTTGACTTTTTTTTTTCCTATTTAAACCTTTTCGGAGTCACCTAGTGCAG | 13500 fluorescence intensity (a.u.)
21 | ATAGTTTGTTGTTTCCCAGACATAATTTTTACTAGCTTATCGGAGTCACCTAGTGCAG | 9630 fluorescence intensity (a.u.)

Row | Sequence | binding signal
22 | TCTCTTTTCTCATTTATTCACTTGCCACATCATTTTTCATCGGAGTCACCTAGTGCAG | 8900 fluorescence intensity (a.u.)
23 | TTTCCGCATTTCCGCTCCTCTCTTTTTTACCCTTGACATGCGGAGTCACCTAGTGCAG | 8530 fluorescence intensity (a.u.)
24 | CGCCGTTGACTTTTTTAAAAATGTTTGACCGTTCCTCTTACGGAGTCACCTAGTGCAG | 20900 fluorescence intensity (a.u.)
25 | CTTGGATTCTGAGGTGGGCTTGAACTTGATATGAATTAGGCGGAGTCACCTAGTGCAG | 8100 fluorescence intensity (a.u.)
26 | ACACAGCCACACACCAACATGCCCTTCAGGTCTTCACACTCGGAGTCACCTAGTGCAG | 9550 fluorescence intensity (a.u.)
27 | CACCACACGTCACGCTTCCACCTCCACCTCCACCTCACTGCGGAGTCACCTAGTGCAG | 11900 fluorescence intensity (a.u.)
28 | CCGCCGCCCACCTCATGCCTTGCGCGGTGCCCGTGAGAGACGGAGTCACCTAGTGCAG | 8250 fluorescence intensity (a.u.)
29 | CCATATTTTAATGTATGACGCCATTGACTTTTTGTCCAACCGGAGTCACCTAGTGCAG | 14500 fluorescence intensity (a.u.)
30 | CCGCGGGTGGGGAGATTTGACCGGCGTTGACTCCGGGATGCGGAGTCACCTAGTGCAG | 14300 fluorescence intensity (a.u.)
31 | GTGGGCCCCGCCCGTGTGATCGTGTCTCTGTTTCGTTTTCCGGAGTCACCTAGTGCAG | 12100 fluorescence intensity (a.u.)
32 | GTTTCCATTTATCTGTTCGCAGTCAGTTCCAAGAAGTACCCGGAGTCACCTAGTGCAG | 8340 fluorescence intensity (a.u.)
33 | GGGCGAGGAGCAGCGGCGGGCGGGCGGATGAGGGGCGGCGCGGAGTCACCTAGTGCAG | 11400 fluorescence intensity (a.u.)
34 | CTAGCTGAAGACTTGTGCATGCAGTTTACACCTTTTATCTCGGAGTCACCTAGTGCAG | 9280 fluorescence intensity (a.u.)
35 | AATCTATCCCAGCCTAAATCTCACTGTTTCATGCACAACTCGGAGTCACCTAGTGCAG | 8350 fluorescence intensity (a.u.)
36 | CTCCATCCTAAAATGTTTGACGCCGTTGACTTTTTTAAATCGGAGTCACCTAGTGCAG | 24500 fluorescence intensity (a.u.)
37 | GGTTCCAATTCGTCGCCTGATACTCCGATTCGAGTTCTTGCGGAGTCACCTAGTGCAG | 12700 fluorescence intensity (a.u.)
38 | TTGATGGGTTTTGGGTTTTTGTGCTGCTCCTTTTTCGTAACGGAGTCACCTAGTGCAG | 19800 fluorescence intensity (a.u.)
39 | GCTGCGCACCTAATGCTACTGTTTTGTTAGTATTTATTTACGGAGTCACCTAGTGCAG | 8460 fluorescence intensity (a.u.)
40 | TCGGTGGGTGGTTGGGGATATTGCAAAAAGTATATAAAAACGGAGTCACCTAGTGCAG | 15800 fluorescence intensity (a.u.)
41 | CCGCCGCCATCAAGTCCGCCATCATGACCACCGGTGAGAACGGAGTCACCTAGTGCAG | 8490 fluorescence intensity (a.u.)
42 | CCCGCACCGCAACACGCACACCCACGCGCACGCACAAACCCGGAGTCACCTAGTGCAG | 8060 fluorescence intensity (a.u.)
